These results are taken from PubChem BioAssay (NCATS).

“And” between values parts separate entries of the source, which are not always exact repeats. Equal entries are not always repeated. Inconclusive results are not listed. A number with no mark means an inactive call. The source made the active and inactive calls. Calls follow the shape of the dose curve; as a rule, active = well fitted curve in the direction sought with a large enough effect; inconclusive = small, poorly fitted or top-dose-only effect, or another doubt; inactive = no such curve, though single readings can be large; an effect the other way counts as inactive or inconclusive.

Test [1] has as its target Cellular tumor antigen p53 (Homo sapiens) (UniProt P04637). Kind of test: Primary qHTS for small molecule compounds that upregulate eGFP-tagged delta133p53alpha (in N-terminal) cells. (AID 2060322).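 Also: cells pre-induced with doxycycline then dosed without doxycycline; series mostly up to about 56 µM; 0% = DMSO vehicle and 100% = reference activator; nearly all actives have a fitted effect of over 75% in size.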 The note with it: NCI-H358 eGFP-delta133p53alpha fluorescence, 24 h; activation: stronger effect = higher value. Summed up:
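NCI-H358 cells pre-induced 24 h with 10 ng/ml doxycycline for eGFP-delta133p53alpha, plated dox-free and exposed 24 h at 37C to titrated compounds. Fixed, Hoechst-stained; gated GFP peak intensity by laser scanning cytometry, normalized to DMSO (0%) and 57.5 uM 5-azacytidine (100%).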
On the technique in general: In qHTS, concentration-response curves come from the screen itself.

In test [2] the target is Aldehyde dehydrogenase, mitochondrial (Homo sapiens) (UniProt P05091). Kind of test: qHTS for Inhibitors of the Aldehyde Dehydrogenase Family (ALDH2) Primary screen (AID 2061308).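 Also: plate controls were vehicle for no effect and reference inhibitor for full effect; nearly all actives have a fitted effect of over 55% in size.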
In test [3] the target is Retinaldehyde dehydrogenase 3 (Homo sapiens) (UniProt P47895). Kind of test: qHTS for Inhibitors of the Aldehyde Dehydrogenase Family (ALDH1A3) Validation screen (AID 2061312). Also: % is scaled to controls: 0 for no effect and ±100 for the full control effect; nearly all actives have a fitted effect of over 45% in size.
For test [4] the target is unchanged. As to the kind of experiment: qHTS for Inhibitors of the Aldehyde Dehydrogenase Family (ALDH1A3) Primary screen (AID 2061315).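 Also: plate controls were DMSO vehicle for no effect and reference inhibitor for full effect.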
Test [5] can be described thus: BET inhibitor-based combinations targeting novel dependencies in MECOM-rearranged (r) AML: SET-2 cell line (AID 2202231). Also: nearly all actives have a fitted effect of over 35% in size. Also: potency is read from the fitted curve at half-maximal effect.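 As to viability: plate controls were DMSO treated cells for no effect and wells without cells for full effect.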 The note with it: SET-2 AML cells viability, CellTiter-Glo luminescence, 48 h; viability: stronger effect = lower value, concentration not given here. Summed up:
(§1)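 Cells were plated at 500 per well and exposed to an 11-point dose series of each drug for 48 hr. Viability was measured by CellTiter-Glo luminescence, normalized to DMSO and empty-well controls, and summarized as AUC and per-cell-line Z-AUC.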
(Cellular ATP, detected with luciferase, serves as a proxy for viable cell number.)

Test [6] in a line: BET inhibitor-based combinations targeting novel dependencies in MECOM-rearranged (r) AML: OCI-AML3 cell line (AID 2202232). Also: nearly all actives have a fitted effect of over 35% in size. Also: potency is read from the fitted curve at half-maximal effect. The note with it: Potency: OCI-AML3 viability. Summed up:
as §1

The nature of test [7]: BET inhibitor-based combinations targeting novel dependencies in MECOM-rearranged (r) AML: MV-4-11 cell line (AID 2202233). Also: nearly all actives have a fitted effect of over 45% in size. Also: potency is read from the fitted curve at half-maximal effect. Summed up:
(§2)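 Activity is given as area under the curve and as Z-AUC, mean-centred within each cell line. It comes from 11-point dose curves normalized to DMSO and empty wells. CellTiter-Glo luminescence was read after 48 hr drug exposure of 500 cells/well.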

Test [8] can be described thus: BET inhibitor-based combinations targeting novel dependencies in MECOM-rearranged (r) AML: HNT-34 cell line (AID 2202234). Also: nearly all actives have a fitted effect of over 35% in size. Also: potency is read from the fitted curve at half-maximal effect. Summed up:
as §2

Test [9] can be described thus: BET inhibitor-based combinations targeting novel dependencies in MECOM-rearranged (r) AML: UCSD-AML1 cell line (AID 2202235). Also: nearly all actives have a fitted effect of over 40% in size. Also: potency is read from the fitted curve at half-maximal effect. Summed up: as §2
Test [10] in a line: BET inhibitor-based combinations targeting novel dependencies in MECOM-rearranged (r) AML: AML-191 cell line (AID 2202236;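 also: plate controls were vehicle wells for no effect and wells without cells for full effect; nearly all actives have a fitted effect of over 35% in size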). Summed up: as §1
A short description of test [11]: BET inhibitor-based combinations targeting novel dependencies in MECOM-rearranged (r) AML: AML-194 cell line (AID 2202237;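 also: plate controls were vehicle wells for no effect and wells without cells for full effect; nearly all actives have a fitted effect of over 40% in size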). Summed up: as §1

Cellular tumor antigen p53 (Homo sapiens), sequence (P04637 whole entry, looked up): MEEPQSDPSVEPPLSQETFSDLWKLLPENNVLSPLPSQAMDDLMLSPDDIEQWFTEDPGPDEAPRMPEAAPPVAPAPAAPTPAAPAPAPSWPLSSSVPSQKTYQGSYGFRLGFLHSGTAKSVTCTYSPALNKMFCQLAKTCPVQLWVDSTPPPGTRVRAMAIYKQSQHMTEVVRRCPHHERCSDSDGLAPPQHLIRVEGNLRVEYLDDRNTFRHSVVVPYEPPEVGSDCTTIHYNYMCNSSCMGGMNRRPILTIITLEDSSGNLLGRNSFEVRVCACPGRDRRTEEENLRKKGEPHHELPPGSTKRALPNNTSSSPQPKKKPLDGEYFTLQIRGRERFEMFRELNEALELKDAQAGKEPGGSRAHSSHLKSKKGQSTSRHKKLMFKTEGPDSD

As to `CC(C)c1cc(C(=O)N2Cc3ccc(CN4CCN(C)CC4)cc3C2)c(O)cc1O`, the activation in test [1] was -13.4%. The Potency entry in test [2], in test [3] and in test [4] was “inactive” in each case. Besides, the Potency in test [5] is 263 nM (active); in [6], 296 nM (active); in test [7], 74.2 nM (active); in test [8], 209 nM (active); in [9] it was 263 nM (active).
As for `CCOc1nc2c(N)ncnc2n1CC`, the activation in test [1] was -10%. For the same molecule, the Potency result in test [2], in test [3] and in [4] was “inactive” in each case.
What is called viability is a read-out of living cells in per cent, often relative to untreated cells. Regarding `O=C(O)CCn1c2c(c3ccccc31)C[C@H](NS(=O)(=O)c1ccc(F)cc1)CC2`, in [1], the activation is 0.565% and -1.83% and 6.68%. Moreover, the Potency entry in test [2], in [3], in test [4], in [6], in [7] and in test [8] was “inactive” in each case. Further, the Potency entry in [9], in test [10] and in test [11] was “inactive” in each case. In addition, the viability in [5] is 105%.
Regarding `COC(=O)c1ccc2c(c1)nc(NC(=O)c1ccccc1)n2CCCc1ccccc1`, the activation in [1] was -10%. Further, the Potency entry in test [2], in test [3] and in test [4] was “inactive” each time.
`Cc1cccc(C)c1OCc1cc(C(=O)N2CCC(c3ccncc3)CC2)no1`: the activation in [1] is 0.955%. Moreover, the Potency entry in test [2], in [3] and in [4] was “inactive” throughout.
`Cc1nnc(C(C)C)n1C1CC2CCC(C1)N2CCC(NC(=O)C1CCC(F)(F)CC1)c1ccccc1` (stereo not given): the activation in test [1] is -3.82%. The Potency entry in test [2], in test [3], in [4], in [6], in test [7] and in test [8] was “inactive” throughout. For the same molecule, the Potency result in test [9], in test [10] and in test [11] was “inactive” in each case. Moreover, the viability in test [5] is 109%.
In the case of `Cc1noc2c1-c1ccccc1C(c1ccc(Cl)cc1)=N[C@H]2CC(N)=O`, the activation in test [1] is 32.4%. The Potency entry in test [2], in test [3] and in test [4] was “inactive” each time. In addition, the Potency in [5] is 2350 nM (active); in [6], 1320 nM (active); in test [7] it was 525 nM (active).
